# Test results: PubChem BioAssay AID720641 (ICCB-Longwood Screening Facility, Harvard Medical School, 2013)
# About 900 (0.53%) of roughly 170,000 compounds were called active.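 Rule for the calls: active = relative growth at most 50% at the other temperature and 20+ points below 30 °C, or under 10% at both; inactive = the rest, inconclusive results apart.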 The entries come from a sample that favours actives as a whole.
# Assay: Staphylococcus aureus RN4220 growth blockers – two temperatures, LtaS inhibitor project, primary screen (AID 720641)
# Conditions: S. aureus RN4220 growth, OD600, 20 h, 42 °C, stronger effect = lower value
SMILES,relative growth,relative growth (measured here: growth at 30 °C) [%]
CSCc1nnc(NC(=O)c2ccc(S(=O)(=O)N3CCCCC3C)cc2)o1 (stereo not given),0.19% (active),-0.08
CN(C(=O)c1cccnc1Cl)C1CCS(=O)(=O)C1 (stereo not given),115% (inactive),88.3
CC(NC(=O)CN1CCc2sccc2C1c1cccs1)c1ccc2c(c1)OCCO2 (stereo not given),116% (inactive),98.8
C=CCNC(=O)c1ccc(S(=O)(=O)N(CC)c2ccccc2)cc1,99.8% (inactive),91
CCOC(=O)c1oc2nc(-c3ccccc3)cc(-c3ccco3)c2c1N,97.1% (inactive),91.1
N#CCSc1ccccc1NC(=O)CN1CCc2sccc2C1c1cccs1 (stereo not given),94.4% (inactive),87
CC1=CC(=O)C=CC1=N/C(=N\S(=O)(=O)c1ccc(C)cc1)c1ccccc1,104% (inactive),57.7
CCNS(=O)(=O)c1ccc(NC(=O)Nc2cccc(C(F)(F)F)c2)cc1,98.8% (inactive),83.1
CC(C)NC(=O)CSc1ccccc1C(=O)Nc1ccc(-n2cnnn2)cc1,102% (inactive),89.2
Cc1cccn2c(=O)cc(CN3CCC(C(=O)N4CCOCC4)CC3)nc12,98.4% (inactive),88.3
O=C(Nc1nnc(C2CC2)s1)c1cc(Cl)sc1Cl,77.4% (inactive),68.7
CC(C)(C)c1cc(Cl)c(O)c(NC(=O)c2cncc(Br)c2)c1,112% (inactive),87.7
CCc1ccc(CNC(=O)c2ccc(CS(=O)c3ccc(Br)cc3)o2)cc1 (stereo not given),19.5% (active),45.9
CC(=O)N1CC(C(=O)Nc2cccc(-c3nnc4n3CCCCC4)c2)Oc2ccccc21 (stereo not given),78.4% (inactive),92.9
c1snnc1C12CC3CC(CC(C3)C1)C2,103% (inactive),109
O=C(NCC12CC3CC(CC(C3)C1)C2)c1cc(-c2ccccc2O)no1,105% (inactive),101
Cc1ccc(OC(=O)c2cc3ccccc3o2)cc1,0.01% (active),-0.88
Nc1nc(/C(=C/CC(=O)O)C(=O)N[C@@H]2C(=O)N3C(C(=O)O)=CCS[C@H]23)cs1,-0.72% (active),-0.64
O=C(CSc1ccccn1)Nc1cc(C(F)(F)F)cc(C(F)(F)F)c1,112% (inactive),86.3
COCCNC(=O)c1cc(-c2cccc(Cl)c2)on1,92.5% (inactive),110
CCn1c(CCl)nc2cc(C(=O)O)ccc21,119% (inactive),82.3
CCOc1ccc(C(=O)N2CCC(Cc3ccccc3)CC2)cc1,122% (inactive),75.5
CCOc1ccc(CNC(=O)c2ccc(CS(=O)c3ccccc3)o2)cc1 (stereo not given),101% (inactive),79.9
CCCNS(=O)(=O)c1ccc(N2CCCCS2(=O)=O)cc1,101% (inactive),93.7
CC(=O)Oc1cccc2c1OC(C)(C)C2,117% (inactive),99.9
Cc1cc(C)c(NC(=O)CSC2=NN3CCCC(=O)N=C3S2)c(C)c1,95% (inactive),89
CC(C)C(C(=O)O)n1c(=S)[nH]c2ccccc2c1=O (stereo not given),77.7% (inactive),94.8
CCN(CC(=O)NCc1ccc(Cl)cc1)C(=O)c1c(C)noc1C,84.2% (inactive),95.1

SMILES,relative growth,relative growth (measured here: growth at 30 °C) [%]
O=C(CSc1nc2ccsc2c(=O)n1Cc1ccccn1)Nc1nccs1,94% (inactive),87.2
CCN1CCCC1CNC(=O)c1nnc(Cc2ccccc2OC)o1 (stereo not given),79.5% (inactive),88.3
CCOC(=O)CCSc1ccccn1,0.28% (active),-0.27
Cc1cccc(OC(=O)Nc2ccccc2)c1,102% (inactive),91.2
C=CCn1c(C)nnc1SCCN1C(=O)c2ccccc2S1(=O)=O,91.3% (inactive),93.1
Cc1ccc(Nc2nc3ccccc3nc2-n2nc(C)cc2C)c(Cl)c1,102% (inactive),86.6
Cc1cc(SCc2ccc(F)cc2)c(C)cc1Cl,105% (inactive),102
Oc1c(Cl)cc(Cl)cc1C1Nc2cc(C(F)(F)F)ccc2-n2cccc21 (stereo not given),5.2% (active),6.75
COc1ccccc1CNC(=O)CNC1CCCCC1,96.2% (inactive),90
c1ccc2c(c1)CC(Nc1ccc3cn[nH]c3c1)C2,1.74% (active),1.83
CCOC(=O)c1c(C)csc1NC(=O)CC(=O)C(F)(F)F,2.75% (active),4.35
O=C(Nc1c[nH]c2ccccc12)NC1CCCC1,103% (inactive),62.5
COc1cccc2c1OCc1sc3[nH]c(=S)[nH]c(=O)c3c1-2,50.5% (inactive),32.4
Cc1cc(C)c(NC(=O)C2CC3c4ccccc4C2C2C=CC=CC32)c(C)c1 (stereo not given),123% (inactive),88.2
CO/N=C(/C(=O)N[C@@H]1C(=O)N2C(C(=O)O)=C(CSc3nc(=O)c(O)nn3C)CS[C@H]12)c1csc(N)n1,-0.87% (active),-0.54
CN1CCC(N(C)C(=O)Nc2c[nH]c3ccccc23)CC1,3.18% (active),6.3
CSc1nc(C)cc(=O)[nH]1,139% (inactive),90.7
O=C(/C=C/c1ccccc1)OCC(=O)N1CCc2ccccc21,134% (inactive),88.3
CC(Sc1ncnc2ccccc12)C(=O)Nc1cccc(C(F)(F)F)c1 (stereo not given),115% (inactive),80.8
O=C(Cc1n[nH]c(=O)c2ccccc12)N/N=C/c1ccc(-c2ccc(Br)cc2)o1,95.6% (inactive),86.9
CCc1ccc(NC(=O)Nc2ccccc2)cc1,93.4% (inactive),96.9
Cc1ccc2nc(COC(=O)Cn3[nH]c(=O)c4ccccc4c3=O)cc(=O)n2c1,78.6% (inactive),90.7
Cc1ccc(NC(=O)c2nc(S(=O)(=O)Cc3cccc(C)c3)ncc2Cl)cc1,8.42% (active),21.7
CC1Cc2ccccc2N1c1ccc2ccccc2n1 (stereo not given),94.3% (inactive),99.6
COc1ccccc1NC(=O)Oc1ccc2ccncc2c1,105% (inactive),97.9
O=C(NCCSc1ccccc1)c1cccnc1Oc1ccccc1,115% (inactive),76.2
COc1cc(C2C(C(=O)Nc3ccccn3)=C(C)NC3=C2C(=O)CCC3)cc(OC)c1OC (stereo not given),98.5% (inactive),93.4
